Compounds with a hit are over-represented: about 2.9% of the library has one in this group of screens.
DRD3 agonist = D3 dopamine receptor (human) agonism; P35462; D3R DiscoveRx beta-arrestin cells, luminescence, 90 min; max activation, %; 410,000 compounds, 0.58% hits; AID 652048; in the data active = max activation above about 30%; note: 0% is about no effect
Target sequence (P35462 whole entry, looked up): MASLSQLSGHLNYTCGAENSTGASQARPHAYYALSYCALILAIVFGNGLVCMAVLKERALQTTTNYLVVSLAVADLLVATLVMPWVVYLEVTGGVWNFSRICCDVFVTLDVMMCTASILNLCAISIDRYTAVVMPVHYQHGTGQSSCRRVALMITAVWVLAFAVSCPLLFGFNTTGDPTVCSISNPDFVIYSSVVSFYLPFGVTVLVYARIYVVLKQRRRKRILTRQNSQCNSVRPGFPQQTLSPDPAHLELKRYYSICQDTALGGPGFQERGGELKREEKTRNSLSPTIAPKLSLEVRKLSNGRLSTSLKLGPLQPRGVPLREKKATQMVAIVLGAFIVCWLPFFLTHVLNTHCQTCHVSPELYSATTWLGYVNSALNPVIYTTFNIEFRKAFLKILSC
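Cells at 1500/well, incubated overnight, then treated with pinned compounds (dopamine as control) for 90 min at 37 degrees C. DiscoveRx reagent added for 30 - 60 minutes at room temperature; luminescence read.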
DRD3 antagonist = antagonists of human D3 dopamine receptor; 360,000 compounds, 2.5% hits; AID 652054; D3R cells, DiscoveRx beta-arrestin luminescence, antagonist mode; stronger effect = lower value; max response, negative = inhibition, %; in the data active = max response below about -50%; inconclusive = no clear call, values can overlap the other calls; note: % is set by controls: 0 for no effect and ±100 for the full control effect
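Cells expressing the human receptor were seeded at 1500 cells/well, incubated overnight at 37 degrees C in 5% CO2, then exposed to library compounds with dopamine controls for 90 minutes at 37 degrees C before luminescent detection.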
B2AR arrestin = agonists driving beta-arrestin recruitment to human beta2-adrenergic receptor; 330,000 compounds, 0.02% hits; beta-arrestin recruitment to beta2AR, cell-based reporter; P07550; Potency, µM (series often up to 46.1 µM), without a hit: at the top dose activation, usual class: activators; active = well fitted activation curve with a large enough effect; inconclusive = small, poorly fitted or top-dose-only effect;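 note: potency is the fitted concentration of half-maximal effect; 0% = DMSO controls and full agonism = EC100 isoproterenol or metaproterenol; nearly all actives have a fitted effect of over 65% in size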
TSHR antag = human thyrotropin receptor antagonism. P16473. TSHR-expressing cells, TSH-stimulated cAMP HTRF, 2 h; stronger effect = lower value. activity change, negative = inhibition, % at 11.5 µM. 330,000 compounds, 0.2% hits. AID 504810;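 active = activity change below a set negative limit, meaning inhibition stronger than a set level, cut at about -70% in these data; inconclusive = activity change between two set negative limits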; note: % is set by controls: 0 for no effect and ±100 for the full control effect
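TSHR-expressing cells were treated with compounds, then stimulated with TSH at EC80 (4nM final) for 2 hours at 37 deg C. Cellular cAMP was measured by HTRF competition between lysate cAMP and cAMP-d2 for a cryptate-labelled anti-cAMP antibody.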
An asterisk follows results filed as active; ? = inconclusive; / = not tested or not shown; ! = repeats disagree.

SMILES	DRD3 agonist	DRD3 antagonist	B2AR arrestin	TSHR antag
Cc1ccccc1OCCC(=O)Nc1ccc(S(=O)(=O)N(C)C2CCN(C)CC2)cc1	-28	-61*	0%	10
CCc1ccccc1NC(=O)c1cc(S(=O)(=O)N2CCCc3ccccc32)ccc1F	11	/	/	/
N#Cc1ccc(OCCOCCNC2CCCC2)cc1	-12	-50*	0%	22
Cc1ccc(/C=N/NC(=O)c2ccncc2)cc1	-5	?	-1%	37
O=C1OCCN1C(=O)[C@H]1[C@H](c2ccccc2)C(c2cccc(Cl)c2)=NN1c1ccccc1	39*	2	5%	36
Cc1c(Cl)cccc1NC(=O)CCN1CCCCC1	-4	-58*	0%	14
CCOC(=O)c1sc(C)c2c1NC1(CCCCCC1)NC2=O	-4	-4	1%	4
O=C1C(Cc2ccccc2)Nc2ncnc(N3CCc4ccccc4C3)c2N1Cc1ccc(Cl)cc1 (centres undefined)	-23	-59*	0%	16
OCCC1CN(C2CSCCSC2)CCN1Cc1ccccc1 (centres undefined)	-15	-4	0%	-5
Cc1ccc(-c2nsc(NC(=O)c3oc4cc(C)c(Cl)cc4c3C)n2)cc1	9	/	/	/
CCOC(=O)c1ccc(NC(=O)C2Cc3ccccc3CN2S(=O)(=O)c2ccc(Cl)cc2)cc1 (centres undefined)	-5	/	/	/
Cc1nc(C)c(C(=O)Nc2ccccc2)s1	-5	2	0%	-7
CN(C)CCCC1(c2ccc(F)cc2)OCc2cc(C#N)ccc21 (centres undefined)	-72	-59*	-2%	-6
CCc1nn2c(=O)cc(COC(=O)C(CC)c3ccccc3)nc2s1 (centres undefined)	-11	/	/	/
CC1CCN(CCCNC(=O)CN2C(=O)CSc3ccc(S(=O)(=O)N4CCC(C)CC4)cc32)CC1	-9	-19	0%	5
Cc1ccc(C(CC(=O)Nc2cc(C)cc(C)c2)N2Cc3ccccc3C2=O)cc1 (centres undefined)	-7	/	/	/
Cc1ccc(CNC(=O)Cn2ncc3c([nH]c4ccc(C)cc43)c2=O)cc1	4	/	/	/
COc1ccc(C(=O)C2CCCN(Cc3cc(Cl)ccc3O)C2)c(OC)c1 (centres undefined)	-20	-54*	2%	38
Cc1ccc(-c2c[n+](CC(=O)Nc3ccccc3C)c3n2CCC3)cc1	-34	-63*	-1%	-7
Cc1cccc(N2CCN(S(=O)(=O)c3ccc(F)c(C(=O)Nc4ccc(C(C)C)cc4)c3)CC2)c1C	6	/	/	/
COc1cc(OC)cc(C(=O)NC(=S)NNC(=O)Cc2cccs2)c1	2	20	0%	36
Cc1cc(C)c(S(=O)(=O)NCCc2sc(-c3cccnc3)nc2C)c(C)c1	-10	/	/	/
CN(C)c1ccc(NC(=O)CCN2CCN(c3ccccn3)CC2)cc1	95*	-4	-1%	-11
NNc1nc(-c2ccccc2)cc(-c2ccccc2O)n1	-86	-100*	0%	-26
CCOc1ccc(NC(=O)CCS(=O)(=O)c2ccc3c(c2)n(C)c(=O)c(=O)n3C)cc1	4	/	/	/
SMILES	DRD3 agonist	DRD3 antagonist	B2AR arrestin	TSHR antag
Cc1[nH]c(=O)[nH]c(=O)c1Sc1ccccc1[N+](=O)[O-]	-9	-4	1%	10
Cc1ccc(-n2c(-c3nn(C)c(C)c3Cl)n[nH]c2=S)cc1	-3	-57*	-1%	0
O=C(Cc1ccc(F)cc1)N1CCC(CC2CC(c3cccc(Br)c3)=NO2)(C(=O)NCC2CCCCC2)CC1 (centres undefined)	-30	-51*	-1%	-16
COc1ccc(CC2(CO)CCN(C(C)COc3ccccc3)CC2)cc1 (centres undefined)	18	?	0%	-5
Cc1ccc(Cn2c(CCNc3nc(-c4ccc(C)cc4)cs3)nc3cc(C(=O)NCCCO)ccc32)cc1	31*	6	/	/
Cn1nnnc1SCCCNCc1cccc(OCc2ccc(F)cc2)c1	-27	/	/	/
CC1(Br)C(Sc2ccccc2[N+](=O)[O-])=Nc2ccccc21 (centres undefined)	-13	-51*	/	/
COc1cc(Nc2nc3c(S(=O)(=O)c4ccc(C)c(C)c4)nnn3c3ccsc23)cc(OC)c1	3	/	/	/
Cn1c(CCc2ccc(N)cc2)nc2ccccc21	-7	-51*	0%	9
CCCCCCNCc1cccc(Br)c1	-31	-81*	0%	17
O=C(NCC(c1ccco1)N1CCN(c2ccccc2F)CC1)C(=O)NC1CCCC1 (centres undefined)	36*	20	0%	4
COC(=O)c1[nH]c2cc(OC)ccc2c1NC(=O)CCN1CCN(c2ccccc2)CC1	-3	-76*	0%	7
Cc1ccc(N/N=C(/Sc2nnnn2-c2ccccc2)C(=O)c2ccccc2)cc1	-1	-18	-1%	3
CC(C)(C)NCCOCCOc1ccccc1-c1ccccc1	-37	9	0%	6
CCN1CCCC1CN(Cc1cc2ccc(C)cc2[nH]c1=O)C(=S)Nc1cccc(OC)c1 (centres undefined)	-14	-88*	0%	16
CN1CCC(=C2c3ccccc3CCc3sccc32)CC1	-80	-91*	0%	-10
CCN1/C(=C(\O)c2ccccc2)C(=O)c2ccccc2S1(=O)=O	-5	-56*	0%	-6
Cn1c(CCN2CCCC2)nc2cc(NS(=O)(=O)c3ccc(F)cc3)ccc21	1	17	/	/
Cc1ccc(NC(=O)C[n+]2cc(-c3ccccc3)n3c2CCC3)cc1	-17	-111*	-1%	-1
Cc1cccnc1C(NC(=O)C1CCN(CCOc2ccc(F)cc2)CC1)c1ccc(F)cc1 (centres undefined)	-15	-71*	/	/
Cc1cc(/C=N/n2cnnc2)c(O)c([N+](=O)[O-])c1	-20	-63*	0%	6
CCN(CC)CCNC(=O)c1ccc2c(=O)n3nc(Nc4cccc(Cl)c4C)sc3nc2c1	2	/	/	/
Cc1cccc(C)c1NS(=O)(=O)c1ccc(NC(=O)c2ccc(Cl)c([N+](=O)[O-])c2)cc1	6	-78*	-1%	-29
Cc1ccccc1NC(=O)c1cc2ccccn2n1	-9	-8	-1%	-84*
Cc1cc2oc(=O)cc(CN3CCOCC3)c2cc1C	-8	7	0%	2
SMILES	DRD3 agonist	DRD3 antagonist	B2AR arrestin	TSHR antag
Cc1ccc(-c2cnc(C3CC3)o2)cc1S(=O)(=O)Nc1ccc(F)cc1Cl	-13	/	/	/
CC1CCc2c(sc(NC(=O)c3cc4nc(-c5ccc(Cl)cc5)cc(C(F)(F)F)n4n3)c2C#N)C1 (centres undefined)	9	/	/	/
CN(Cc1ccc(C#CCCO)cc1)CC1CCCN(CCc2ccc(Cl)cc2)C1 (centres undefined)	-4	-5	-3%	-2
O=C(/C=C/c1ccccc1[N+](=O)[O-])Oc1ccccc1	/	/	-1%	8
Cc1ccc(S(=O)(=O)Nc2nc3n(n2)C(c2ccc(F)cc2)C=C(c2ccccc2)N3)cc1 (centres undefined)	39*	/	/	/
CC12CCC(C[N+](C)(CCC[N+](C)(C)C)C1)C2(C)C (centres undefined)	-11	/	/	/
Cc1ccc(-n2ncc(C(=O)NCc3ccc4c(c3)OCO4)c2C2CCN(C(=O)OC(C)(C)C)CC2)c(C)c1	0	/	/	/
COCCCNC(=O)Cn1ccc(N)nc1=O	38*	14	0%	-21
